This passage reports fold change permeability results from PubChem BioAssay.

Unmarked numbers belong to inactive results. Calls of active or inactive are those of the source. No stated cut-off is given here; in the data, active means fold change permeability below about 0.7 or above about 1.3; inactive means in between.

This assay in a line: modulators of brain endothelial barrier permeability, primary screen, cell-based, FITC-avidin fluorescence, HTS (AID 1963498). Further: test concentration not given here. Particulars: actives lie on both sides.
For the compound `Cc1cccc(C)c1OCC(C)N` (configuration not stated), the fold change permeability was 0.8. The figure for `O=C(c1ccc(OCCCc2cnc[nH]2)cc1)C1CC1` is 1; for `C=CC[C@H](N)C(=O)O` it is 1. As for `O=C1c2ccccc2C(=O)c2c(NCCc3ccc(O)cc3)ccc(NCCc3ccc(O)cc3)c21`, the fold change permeability is 1.1.

Take `NC(=O)c1ccc(OCCCN2C[C@H]3CCC[C@H]3C2)cc1`: the fold change permeability is 0.8. For the compound `COc1cccc2c(NCc3ccccc3)nc(-n3c(N)nc4ccccc43)nc12`, the fold change permeability was 0.9. The figure for `Oc1ccc(/C=C/c2cc(O)cc(O)c2)cc1` is 1.7 (active); for `N#CC(C#N)=C(N)/C(C#N)=C/c1cc(O)c(O)c(O)c1` it is 1.7 (active).

On to `OC[C@H]1NC[C@H](O)[C@@H](O)[C@@H]1O`, for which the fold change permeability was 1.1. Consider `C[C@H]1c2cccc(O)c2C(O)=C2C(=O)[C@]3(O)C(O)=C(C(N)=O)C(=O)[C@@H](N(C)C)[C@@H]3[C@@H](O)[C@@H]21`, for which the fold change permeability is 0.9. Take `N[C@@H](Cc1c[nH]c2ccccc12)C(=O)O`: the fold change permeability is 1.3 (active).

For `C[C@](N)(Cc1ccc(O)c(O)c1)C(=O)O`, the fold change permeability is 0.8. For the compound `CSc1c(C)c(SC)n2ccncc12`, the fold change permeability was 1.3 (active). For the compound `CN1CCN(C2=Nc3ccccc3Cc3ccccc32)CC1`, the fold change permeability is 1.2. The figure for `O=c1[nH]c2ccccc2c2ccccc12` is 1; for `Cc1ccc(C(=O)N(CCCN)C(c2oc3cc(Cl)ccc3c(=O)c2Cc2ccccc2)C(C)C)cc1` (configuration not stated) it is 1.6 (active). As to `CCC1(C)CC(=O)NC1=O` (configuration not stated), the fold change permeability was 0.7 (active). With `NC(=O)c1sc(-c2ccsc2)cc1N`, the fold change permeability was 0.9. Regarding `O=C1Cc2cc(CCN3CCN(c4nsc5ccccc45)CC3)c(Cl)cc2N1`, the fold change permeability was 0.9. `CC1(C)CCC=[N+]1[O-]`: the fold change permeability was 0.9. The result for `O=C(OC12CC3CC(CC(C3)C1)C2)c1ccc(NCc2cc(O)ccc2O)cc1` reads 1. The result for `N[C@@H](COP(=O)(O)O)C(=O)O` reads 1.
